The record followed here is PubChem BioAssay (NCI).

Holding throughout (assay): NCI-60 one-dose screen, 48 h (100 = growth as untreated, 0 = no growth, -100 = all killed)
What all share (conditions): 10 µM unless noted

In assay [1] the test system is NCI-H23 lung.
Assay [2] relates to NCI-H226 lung.
Assay [3] concerns HOP-62 NSCLC.
The subject of assay [4] is NCI-H460 lung.
Assay [5] has as its system HOP-92 NSCLC.
For assay [6], the system named is NCI-H522 lung.
Assay [7] has as its system A549/ATCC NSCLC.
Assay [8] has as its system 786-0 renal.
Assay [9] has as its system COLO 205 colon.

Compounds without any hit were thinned out: in the full panel of roughly 83,000, 20% have a hit.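 Each cell line was grown in a 96-well plate and treated with one concentration of compound for 48 hours. Values below 10 were considered active.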 Values without a mark were called inactive. Active and inactive are the calls of the source.

With `CCN(CC)c1ccc(/C=N/NC(=O)CSc2nc3ccccc3c(=O)n2CCc2ccc(S(N)(=O)=O)cc2)c(O)c1`, the growth in assay [1] was 33.9%; in assay [2] it was 37.9%; in assay [3], 30.4%; in assay [4] it was 12.8%; in assay [5] it was 46.8%; in [6], -14.6% (active). Also, the growth in assay [7] was 25.4%; in assay [8], 49.5%; in [9], 1.47% (active).
Consider `CCOC(=O)c1ccc2c(c1)ncn2-c1ccc(NC(=O)Nc2cccc(C)c2)cc1`, for which the growth in assay [1] is 78.5%; in assay [2], 93.8%; in assay [3], 81.8%; in assay [4], 102%; in [5] it was 117%; in assay [6], 61.3%. Moreover, the figures for the growth in assay [7], in assay [8] and in assay [9] were 103%, 79.2% and 74.3%, respectively.
With `COc1ccc(C(=O)c2cc(C)c(OC)c(C)c2)c(OC)c1OC(=O)C(Cl)Cl`, the growth in assay [1] was 29.2%; in assay [2], 6.91% (active); in [3] it was 17.4%; in assay [4], 2.25% (active); in assay [5], 21.7%; in assay [6], -10.8% (active). Further, the growth in [7] is 11%; in assay [8], 13.1%; in assay [9], 73.5%.
Turning to `COc1ccc(C(=O)C2C(C#N)C(C#N)C3C=Cc4ccccc4N32)cc1` (stereo not given), the growth was 37.9% in assay [1]; 77.6% in [2]; 30.1% in assay [3]; 19.1% in assay [4]; 84.1% in assay [5]; 0.174% (active) in [6]. Also, the growth in assay [7] is 29.9%; in assay [9], -5.52% (active).
Consider `N#Cc1c(NCc2ccccc2I)sc2c1CCCCC2`, for which the growth was 87.5% in assay [1]; 87.5% in assay [2]; 91.3% in assay [3]; 96.7% in [4]; 88.8% in assay [5]; 86.7% in [6]. Besides, the growth in assay [7] was 85.7%; in [8] it was 90%; in assay [9], 108%.
Consider `O=c1ccc(-c2nc(N3CCOCC3)c3ccccc3n2)c[nH]1`, for which the growth in assay [1] is 93.9%; in assay [2], 91.7%; in assay [3], 99.6%; in assay [4], 103%; in assay [5] it was 103%; in [6], 98.9%. The growth is 97% in [7], 97.1% in assay [8] and 106% in assay [9].
In the case of `O=C(c1nc2ccccc2[nH]1)C1C(c2ccc(Br)cc2)C2CC3CCCC[C@H]3N2[C@@]12C(=O)Nc1cc(Cl)ccc12` (stereo not given in full), the growth was 54.5% in [1]; 51.8% in assay [2]; 62.4% in assay [3]; 16.8% in [4]; 52.1% in assay [5]; 59.1% in assay [6]. The growth in [7] was 33%; in [8] it was 42%; in assay [9] it was 21.8%.
Regarding `CC(=O)O[C@H]1Cc2c([nH]c3ccccc23)[C@@H](c2ccc(Cl)cc2)N1C(=O)CCNC(C)(C)C`, the growth in [1] was 84.5%; in [2], 69%; in [3], 69.1%; in assay [4], 37.5%; in assay [5], 14.1%; in assay [6], 63.9%. The growth in assay [7] is 76.3%; in [8] it was 53.1%; in assay [9] it was 53.7%.
Regarding `COCc1cnccc1NC1CCCCCC1`, the growth was 103% in assay [1]; 95.7% in assay [2]; 99.9% in assay [3]; 108% in [4]; 91.2% in assay [5]; 96.3% in assay [7]. In addition, the growth is 106% in [8] and 121% in assay [9].
On to `CCCCCC(=O)Oc1ccc(/C(=C(\C)c2ccccc2)c2ccc(OCCN3CCCCC3)cc2)cc1`, for which the growth is 74.9% in assay [1]; 93.5% in assay [2]; 87.7% in [3]; 82.1% in assay [4]; 91.2% in assay [5]; 70.1% in assay [6]. The growth was 77.5% in [7], 69.9% in [8] and 34.4% in assay [9].
As for `O=C(NO)c1ccc(-n2nc(-c3ccccc3)c3ccccc32)cc1`, the growth in [1] was 49.9%; in assay [2], 56.4%; in assay [3], 29.7%; in [4], 26.6%; in [5], 62.9%; in assay [6], 6.17% (active). Moreover, the growth in [7] is 41.7%; in [9], 49%.
For the molecule `C#Cc1cccc(NC(=O)c2cccc(NC(=O)CCl)c2)c1`, the growth in assay [1] is -77.6% [8.25 µM] (active); in [2], -32% [8.25 µM] (active); in assay [3], -24.9% [8.25 µM] (active); in assay [4], -60.8% [8.25 µM] (active); in [5], -65.3% [8.25 µM] (active); in [6], -65.8% [8.25 µM] (active). For the same molecule, the growth in [7] was 1.7% [8.25 µM] (active); in [8] it was -71.8% [8.25 µM] (active); in [9], -53% [8.25 µM] (active).
